Consider 7 compounds from PubChem BioAssay (Tox21).

Assay [1] is described as follows: qHTS assay to test for compound auto fluorescence at 535 nm (green) in HepG2 cells (AID 720675). Background: Quantitative high-throughput screening tests each substance at several concentrations.
The nature of assay [2]: qHTS assay to test for compound auto fluorescence at 535 nm (green) in HEK293 cells (AID 720680).
Assay [3] is described as follows: qHTS assay to test for compound auto fluorescence at 535 nm (green) in HEK293 cell free culture (AID 720682). An outline of the steps: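 No cells present: wells hold DMEM supplemented with 10% FBS, into which compound or vehicle is pinned. Green emission is then recorded (485 nm excitation, 535 nm emission) and scaled to fluorescein.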
Assay [4] is described as follows: qHTS assay to test for compound auto fluorescence at 590 nm (red) in HEK293 cell free culture (AID 720683). An outline of the steps:
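Cell-free wells of DMEM with 10% FBS received compound, and intrinsic fluorescence was read at excitation/emission 540/590 nm. Values expressed as equivalence to Rose Bengal sodium.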

Assay [5] in a line: qHTS assay to test for compound auto fluorescence at 590 nm (red) in HepG2 cell free culture (AID 720684). An outline of the steps:
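Compound was pinned into wells holding MEM with 10% FBS and no cells, and red fluorescence was read at Ex/Em 540/590 nm. Signal is expressed as auto fluorescence equivalency relative to Rose Bengal sodium.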

Assay [6] in a line: qHTS assay to test for compound auto fluorescence at 460 nm (blue) in HepG2 cell free culture (AID 720685). An outline of the steps:
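Compound (23 nL) or DMSO pinned into cell-free MEM with 10% FBS; blue fluorescence read at 405/460 nm excitation/emission, expressed as auto-fluorescence equivalency to triamterene.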

A short description of assay [7]: qHTS assay to identify small molecule agonists of the RXR signaling pathway - cell viability counter screen (AID 1159529). Note: nearly all actives have a fitted effect of over 50% in size. Note: potency is the fitted concentration of half-maximal effect. An outline of the steps:
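Steps: seed RXR-alpha-UAS-bla HEK 293T cells in assay medium containing 2% charcoal-stripped FBS; incubate 5 hr; add compounds in DMSO; incubate 16 hr at 37 C; after the bla read, add CellTiter-Glo and read luminescence at 30 min.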

Assay [8] in a line: qHTS RealTime-Glo MT Cell Viability Assay in HEK293 cells - 16 hour (AID 1224872). Note: potency is the fitted concentration of half-maximal effect; nearly all actives have a fitted effect of over 50% in size. An outline of the steps:
(§1)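 Quantitative high-throughput screen of the Tox21 10K library in HEK293: cells and RealTime-Glo reagents plated together, compound added at 5 h, luminescence monitored through 40 h at 37 C.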

The nature of assay [9]: A CellTox Green Cytotoxicity Assay to monitor cytotoxicity in HEK293 cells - 24 hour (AID 1224875). Note: nearly all actives have a fitted effect of over 45% in size. Note: potency is the fitted concentration of half-maximal effect. An outline of the steps: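 HEK293 cells, 600/well, were preincubated 5 hours and then exposed to compounds at 37 C for up to 40 hours. A cell-impermeant cyanine dye staining dead-cell DNA was read by fluorescence at 0, 8, 16, 24, 32 and 40 h time points.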
Assay [10] can be described thus: qHTS RealTime-Glo MT Cell Viability Assay in HEK293 cells - 24 hour (AID 1224886). Note: potency is the fitted concentration of half-maximal effect; nearly all actives have a fitted effect of over 50% in size. An outline of the steps:
as §1

Assay [11] is described as follows: qHTS assay to identify small molecule agonists of the androgen receptor (AR) signaling pathway in the presence of an antagonist - cell viability counter screen (AID 1259379). Note: nearly all actives have a fitted effect of over 25% in size. Note: potency is the fitted concentration of half-maximal effect. An outline of the steps:
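MDA-kb2 cells (MMTV-luciferase, AR/GR), 3,000/well, 5 h attachment, then 3.0 µM nilutamide (final) and compounds at 15 concentrations. Viability by CellTiter-Fluor fluorescence after 16 h at 37 °C, 0% CO2, in the reporter wells.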

The nature of assay [12]: qHTS assay to identify small molecule agonists of the estrogen receptor beta (ER-beta) signaling pathway - cell viability counter screen (AID 1259380). Note: nearly all actives have a fitted effect of over 30% in size. Note: potency is the fitted concentration of half-maximal effect. An outline of the steps: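 ER-beta-UAS-bla HEK293T cells in medium with 2% charcoal-stripped FBS, pre-incubated 6 hr, then treated 16 hr at 37C. Cytotoxicity read in the same wells by CellTiter-Glo luminescence after 30 min at room temperature.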

The target of assay [13] is Thyrotropin-releasing hormone receptor (Homo sapiens) (UniProt P34981). The experiment in a line: qHTS assay to identify small molecule agonists of the thyrotropin-releasing hormone receptor (TRHR) signaling pathway (AID 1346891; calls by dose curve;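 note: HEK293 cells expressing TRHR with calcium dye readout; series mostly up to about 58 µM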). An outline of the steps: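 Cells: TRHR-Hek293, seeded and incubated 18 h. Dye loading: 2 h at 37 °C. Compound added from DMSO stock by pin tool. Read-out: kinetic calcium fluorescence over 3 min.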

Assay [14] is described as follows: Caspase-3/7 induction in HepG2 cells by small molecules, qHTS cell viability counter screen (AID 1346981). Note: nearly all actives have a fitted effect of over 30% in size. Note: potency is the fitted concentration of half-maximal effect. An outline of the steps:
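Wild-type HepG2 cells, 2,000/well, settled 5 hr at 37 C, 5% CO2 before compound addition. Viability read by CellTiter-Fluor fluorescence, reagent added after 16 hr compound exposure, then 1 hr at 37C, in the same wells as the caspase read.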

For assay [15], the target named is Cytochrome P450 2D6 (Homo sapiens) (UniProt P10635). Kind of assay: Cytochrome P450 Family 2 Subfamily D Member 6 (CYP2D6) small molecule antagonists: luciferase reporter qHTS assay (AID 1671196). Note: nearly all actives have a fitted effect of over 50% in size. Note: potency is the fitted concentration of half-maximal effect. An outline of the steps:
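Cell-free P450-Glo system: CYP2D6 with proluciferin substrate was pre-incubated with compound for 10 min, then reacted with NADPH regeneration for 1 h at room temperature. Luciferin product was detected after 20 min, and data were reported as relative luminescence units.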

Assay [16] concerns the target Cytochrome P450 3A4 (Homo sapiens) (UniProt P08684). The experiment in a line: Cytochrome P450 Family 3 Subfamily A Member 4 (CYP3A4) small molecule antagonists: luciferase reporter qHTS assay (AID 1671201). Note: nearly all actives have a fitted effect of over 50% in size. Note: potency is the fitted concentration of half-maximal effect. An outline of the steps: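 qHTS, 1536-well. CYP3A4 + proluciferin substrate, cpd 10 min RT → NADPH regen 1 h RT → detection reagent 20 min → luminescence (RLU). Ketoconazole positive control.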

Assay [17] is described as follows: qHTS RealTime-Glo MT Cell Viability Assay in HepG2 cells - 8 hour (AID 1224873). Note: nearly all actives have a fitted effect of over 55% in size. Note: potency is the fitted concentration of half-maximal effect. An outline of the steps: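 HepG2 cells (600/well) mixed with RealTime-Glo MT reagent, settled 5 h at 37 C/5% CO2 before compound addition. Nonlytic NanoLuc luminescence from viable-cell prosubstrate reduction read repeatedly during 40 h treatment at 37 C.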
The nature of assay [18]: Human pregnane X receptor (PXR) small molecule agonists, qHTS cell viability counter screen (AID 1346977). An outline of the steps:
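Cytotoxicity counter screen run in the same wells as the PXR luciferase assay, using PXR-Luc HepG2 cells in charcoal-stripped serum medium. Viability: CellTiter-Fluor fluorescence after 24hr compound treatment.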

A short description of assay [19]: qHTS assay to identify small molecule agonists of the hypoxia (HIF-1) signaling pathway - cell viability counter screen (AID 1224844; calls by dose curve; note: nearly all actives have a fitted effect of over 50% in size; note: potency is the fitted concentration of half-maximal effect). An outline of the steps:
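HRE-bla ME-180 cells, 2,000/well in 0.5% dialyzed FBS medium, treated 17 h at 37C with compounds. Viability read in the same wells as the bla reporter, by CellTiter-Glo luminescence after 30 min at room temperature.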

Assay [20] deals with Nuclear receptor subfamily 1 group I member 3 (Homo sapiens) (UniProt Q14994). The experiment in a line: qHTS assay to identify small molecule agonists of the constitutive androstane receptor (CAR) signaling pathway (AID 1224839). Note: nearly all actives have a fitted effect of over 15% in size. Note: potency is the fitted concentration of half-maximal effect. An outline of the steps:
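Cells were plated and incubated 4 hrs, then dosed with compounds at 15 concentrations. PK11195 was added to 0.75 uM final. After 24 hrs at 37 C, luciferase luminescence was measured.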

Where “and” joins values, the source holds several entries; their conditions need not be identical. Equal values may be shown once. Results filed as inconclusive are left out. Where a structure was tested more than once in an assay, its records may differ in their call. Calls of active or inactive are those of the source. Unless noted, calls come from the whole dose curve; as a rule, active = well fitted curve in the direction sought with a large enough effect in the repeat runs; inconclusive = weak or mixed curves; inactive = no such curve, though single readings can be large; an effect the other way counts as inactive or inconclusive.

Cytochrome P450 2D6 (Homo sapiens), sequence (P10635 whole entry, looked up): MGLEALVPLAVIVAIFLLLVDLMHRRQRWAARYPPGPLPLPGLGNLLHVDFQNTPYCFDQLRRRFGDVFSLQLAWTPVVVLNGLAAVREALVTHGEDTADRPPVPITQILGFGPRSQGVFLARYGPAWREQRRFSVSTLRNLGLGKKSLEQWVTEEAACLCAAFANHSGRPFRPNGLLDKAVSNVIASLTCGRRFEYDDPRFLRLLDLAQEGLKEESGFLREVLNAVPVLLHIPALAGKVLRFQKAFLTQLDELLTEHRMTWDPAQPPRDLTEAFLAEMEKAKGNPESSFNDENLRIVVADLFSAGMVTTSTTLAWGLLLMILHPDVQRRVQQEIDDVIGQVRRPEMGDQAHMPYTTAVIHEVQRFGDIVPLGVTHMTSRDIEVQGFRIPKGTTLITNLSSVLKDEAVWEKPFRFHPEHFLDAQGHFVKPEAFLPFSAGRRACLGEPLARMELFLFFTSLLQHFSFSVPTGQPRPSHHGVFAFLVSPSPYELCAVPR
Nuclear receptor subfamily 1 group I member 3 (Homo sapiens), sequence (Q14994 whole entry, looked up): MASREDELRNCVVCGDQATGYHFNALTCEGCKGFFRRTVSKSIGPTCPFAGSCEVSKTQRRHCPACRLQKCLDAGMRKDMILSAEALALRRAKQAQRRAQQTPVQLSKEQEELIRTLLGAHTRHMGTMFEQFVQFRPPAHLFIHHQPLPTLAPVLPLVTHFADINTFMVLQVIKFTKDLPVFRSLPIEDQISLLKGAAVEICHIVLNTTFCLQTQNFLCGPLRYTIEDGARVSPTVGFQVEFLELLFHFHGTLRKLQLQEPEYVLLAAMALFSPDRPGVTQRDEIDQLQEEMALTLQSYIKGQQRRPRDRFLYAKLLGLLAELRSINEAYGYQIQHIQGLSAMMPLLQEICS
Cytochrome P450 3A4 (Homo sapiens), sequence (P08684 whole entry, looked up): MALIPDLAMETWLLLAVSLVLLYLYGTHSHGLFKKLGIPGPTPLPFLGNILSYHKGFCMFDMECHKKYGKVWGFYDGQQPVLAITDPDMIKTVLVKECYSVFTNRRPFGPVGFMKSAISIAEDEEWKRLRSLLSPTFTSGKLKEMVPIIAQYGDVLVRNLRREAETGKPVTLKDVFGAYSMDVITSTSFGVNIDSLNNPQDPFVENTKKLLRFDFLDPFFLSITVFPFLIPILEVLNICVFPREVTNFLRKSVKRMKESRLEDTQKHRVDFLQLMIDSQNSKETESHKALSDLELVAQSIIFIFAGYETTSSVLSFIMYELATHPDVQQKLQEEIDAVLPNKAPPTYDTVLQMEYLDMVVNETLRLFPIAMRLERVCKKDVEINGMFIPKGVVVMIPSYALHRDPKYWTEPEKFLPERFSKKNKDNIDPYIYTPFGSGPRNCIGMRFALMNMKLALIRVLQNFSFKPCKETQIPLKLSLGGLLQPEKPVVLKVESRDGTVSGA
Thyrotropin-releasing hormone receptor (Homo sapiens), sequence (P34981 whole entry, looked up): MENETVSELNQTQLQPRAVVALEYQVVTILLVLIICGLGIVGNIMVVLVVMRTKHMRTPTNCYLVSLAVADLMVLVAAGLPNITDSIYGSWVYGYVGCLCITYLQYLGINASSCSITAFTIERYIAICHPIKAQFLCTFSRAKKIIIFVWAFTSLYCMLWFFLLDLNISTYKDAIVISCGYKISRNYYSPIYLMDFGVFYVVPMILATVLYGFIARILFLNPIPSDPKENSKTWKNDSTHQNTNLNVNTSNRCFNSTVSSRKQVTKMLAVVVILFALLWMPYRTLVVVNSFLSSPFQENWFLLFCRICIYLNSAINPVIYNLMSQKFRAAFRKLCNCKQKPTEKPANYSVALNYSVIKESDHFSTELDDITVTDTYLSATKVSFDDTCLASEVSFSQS

For `OCC(c1ccc(Cl)cc1)c1ccc(Cl)cc1`, the Potency result in [1], in assay [2], in assay [3], in assay [6], in [11] and in [14] was “inactive” throughout. Further, the Potency result in assay [15] and in assay [16] was “inactive” each time. The call in assay [4], in assay [5] and in assay [13] was inactive. Besides, the Potency in assay [7] was 54.9 µM (active); in assay [8] it was 30.9 µM (active); in assay [9] it was 24.5 µM (active); in assay [10] it was 30.9 µM (active); in assay [12], 54.5 µM (active).

`O=C(c1ccccc1)C(Cl)Cl`: the Potency entry in assay [7], in assay [12] and in assay [16] was “inactive” in each case. Besides, the Potency in [8] and in assay [10] was 34.7 µM (active) in each case. For the same compound, the compound was classed as inactive in assay [13].

In the case of `Nc1ccc([N+](=O)[O-])cc1`, the Potency result in assay [1], in [2], in [3], in [6] and in [17] was “inactive” throughout. In addition, the call in assay [4] and in assay [5] was inactive. Besides, the Potency in assay [8] was 21.9 µM (active); in assay [9] it was 49 µM (active); in assay [10], 24.5 µM (active); in assay [11], 30.6 µM (active); in assay [12], 27.3 µM (active); in assay [18] it was 34.4 µM (active). Also, the Potency in assay [14] was 40.9 µM (active); in assay [15], 50.2 µM (active).

As for `CC1COC(Cn2cncn2)(c2ccc(Oc3ccc(Cl)cc3)cc2Cl)O1` (stereo not given), the Potency result in [1], in [2], in assay [3], in [6], in assay [19] and in [9] was “inactive” each time. Besides, the call in assay [4] and in assay [5] was inactive. The Potency in assay [8] was 21.9 µM (active); in assay [10], 19.5 µM (active); in assay [11], 48.6 µM (active); in assay [18], 21.7 µM (active); in assay [14], 43.3 µM (active); in assay [15], 39.9 µM (active). Besides, the Potency in [16] was 79.6 nM (active).

For the compound `CC(C)(C)c1cc(C(C)(C)C)c(O)c(C(C)(C)C)c1`, the Potency in [20] is 8.63 µM (active).

As to `CN1CSC(=S)N(C)C1`, the Potency result in [1], in assay [2], in assay [3], in [6], in [20] and in assay [17] was “inactive” in each case. The Potency entry in assay [9], in [14], in assay [15] and in assay [16] was “inactive” each time. Also, the result in [4], in assay [5] and in assay [13] was inactive. The Potency in [7] is 10.9 µM (active) and 8.69 µM (active); in assay [8], 15.4 µM (active); in assay [10], 17.3 µM (active) and 24.5 µM (active); in [11], 27.2 µM (active) and inactive; in assay [12] it was 4.31 µM (active) and 9.66 µM (active); in assay [18] it was 5.01 µM (active) and 21.6 µM (active).

On to `Cc1ccc(N(SC(F)(Cl)Cl)S(=O)(=O)N(C)C)cc1`, for which the Potency result in assay [1], in [2], in assay [3], in [6] and in assay [20] was “inactive” throughout. Further, the call in assay [4], in assay [5] and in assay [13] was inactive. Also, the Potency in [7] is 38.9 µM (active); in [19] it was 17.4 µM (active); in assay [8], 5.49 µM (active); in [17], 21.9 µM (active); in assay [9], 17.4 µM (active); in assay [10], 5.49 µM (active). Besides, the Potency is 27.3 µM (active) in assay [11], 54.5 µM (active) in assay [12], 43.3 µM (active) in [18] and 61.1 µM (active) in assay [14].
